Compound activity deposited in PubChem by The Scripps Research Institute Molecular Screening Center.
In the library only some 3.5% were active in any assay of this set; here they are far more common.
MITF primary = blocks human microphthalmia-associated transcription factor; AlphaScreen MITF homodimerization, bead proximity signal; O75030; 0.91% of 650,000 active; inhibition, % at 2.6 µM; AID 1259374; in the data active = inhibition above about 50%;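 note: 0% = vehicle wells with protein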
FBW7 act = activators of human E3 ligase FBW7 | AlphaScreen FBW7–phospho-cyclin E peptide binding, activator screen | 0.13% of 650,000 active | normalized activity (activation), % at 26.1 µM | Q969H0; in the data active = normalized activity above about 1.9%;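 note: purified mutant Fbw7 with reduced substrate affinity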
Target sequence (Q969H0 whole entry, looked up): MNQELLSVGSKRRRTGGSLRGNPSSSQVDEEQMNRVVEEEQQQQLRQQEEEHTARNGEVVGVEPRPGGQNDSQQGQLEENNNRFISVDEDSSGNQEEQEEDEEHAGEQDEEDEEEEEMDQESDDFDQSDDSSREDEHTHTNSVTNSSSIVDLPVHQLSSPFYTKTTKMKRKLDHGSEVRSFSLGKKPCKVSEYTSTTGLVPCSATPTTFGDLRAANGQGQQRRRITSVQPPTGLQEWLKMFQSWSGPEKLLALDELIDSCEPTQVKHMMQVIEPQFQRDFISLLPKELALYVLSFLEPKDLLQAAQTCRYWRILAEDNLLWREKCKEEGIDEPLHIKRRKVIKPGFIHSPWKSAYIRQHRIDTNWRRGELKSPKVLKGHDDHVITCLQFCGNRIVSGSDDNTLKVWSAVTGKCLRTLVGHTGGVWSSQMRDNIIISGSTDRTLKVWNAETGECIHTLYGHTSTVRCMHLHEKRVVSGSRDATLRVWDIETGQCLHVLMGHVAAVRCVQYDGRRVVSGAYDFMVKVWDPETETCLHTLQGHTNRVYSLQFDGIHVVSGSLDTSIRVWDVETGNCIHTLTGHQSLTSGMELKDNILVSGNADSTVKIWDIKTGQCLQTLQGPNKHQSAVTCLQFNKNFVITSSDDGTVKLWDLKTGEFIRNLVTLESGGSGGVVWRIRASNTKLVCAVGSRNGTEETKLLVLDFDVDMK
TEAD-YAP inh = TEAD-YAP interaction inhibition; HEK-TIYL cells, TEAD-Gal4/YAP UAS-luciferase luminescence; AID 1259422; 1.4% of 640,000 active; inhibition, % at 9.12 µM; in the data active = inhibition above about 32%;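 note: 0% = median of test compound wells and 100% = reference inhibitor wells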
GPR151 ag = human GPR151 activation; PathHunter beta-arrestin GPR151 cells, luminescence; activation, % at 11.2 µM; 1% of 650,000 active; in the data active = activation above about 4.9%;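 note: 0% = median of compound wells and 100% = cells with positive control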
GPR151 confirm = confirmation of human GPR151 activators. GPR151 PathHunter beta-arrestin cells, luminescence, 90 min; % of EA-reagent control over plate median. activation, % at 11.2 µM. shares compounds with GPR151 ag. 6,700 tested, under 10 active;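 active = mean percent activation across replicates above the confirmation screen cutoff of 4.91%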
GPR119 ag = activates human GPR119 in a GPR151 counter-screen | 0.3% of 6,700 active | AID 1508611 | activation, % at 11.2 µM | shares compounds with GPR151 ag | GPR119 PathHunter beta-arrestin cells, luminescence, 90 min; 0 = compound-well median, 100 = enzyme-acceptor control;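 active = mean percent activation in the counterscreen above 29.09%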;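 note: counterscreen on off-target GPR119 to flag nonselective hits from the GPR151 activator screen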
* hit, by the source's call; ! = not active in a repeat.

For Cc1c(Cl)cccc1NC(=O)C1CCCN(c2nnc(N3CCCC3=O)s2)C1 (centres undefined) the results were MITF primary -4, FBW7 act 0, TEAD-YAP inh -2 and GPR151 ag -2.
For CCN1CCN(CCCNC(=O)Cn2ncc3c2-c2ccccc2OC3)CC1 the results were MITF primary -4, FBW7 act 0, TEAD-YAP inh -7 and GPR151 ag 1.
COc1cccc(NC(=O)N(Cc2nnc3n2CCCCC3)c2ccccc2OC)c1 was read as MITF primary 14, FBW7 act 0, TEAD-YAP inh -1 and GPR151 ag 0.
Screening CN1CCN(C(=O)c2cc3ccccc3nc2Cl)CC1 returned MITF primary 5, FBW7 act 0, TEAD-YAP inh 4, GPR151 ag 8.0*, GPR151 confirm -1 and GPR119 ag -5.
Screening Cc1ccc(-c2cnc3ccc(NC4CCC(O)CC4)nn23)cc1C (centres undefined) returned MITF primary -21, FBW7 act 0, TEAD-YAP inh -7 and GPR151 ag 0.
For c1ccc(-n2ncc3c(Nc4cccc5ccccc45)ncnc32)cc1 the results were MITF primary 16, FBW7 act 0, TEAD-YAP inh -2, GPR151 ag 5.7*, GPR151 confirm -1 and GPR119 ag -8.
Screening CC(C)Oc1ccc(CNC(=O)Cc2cccs2)cc1 returned MITF primary 12, FBW7 act 0, TEAD-YAP inh -41 and GPR151 ag -1.
O=c1cc(CO)oc(C(Nc2ccccn2)c2cccc(Cl)c2)c1O (centres undefined) was read as MITF primary 0, FBW7 act 0, TEAD-YAP inh -10, GPR151 ag 5.0*, GPR151 confirm 0 and GPR119 ag 12.
Screening CN1C(=O)c2cccc(NC(=O)c3ccc4ccccc4c3)c2C1=O returned MITF primary 3, FBW7 act 0, TEAD-YAP inh 0, GPR151 ag 7.6*, GPR151 confirm 1 and GPR119 ag 4.
`Cc1cnc(Nc2ccncn2)nc1NC1CC1` gave MITF primary -6, FBW7 act 0, TEAD-YAP inh 3, GPR151 ag 5.7*, GPR151 confirm 1 and GPR119 ag 0.
CCOc1cc(/C=C2/C(=O)NN(c3cccc(C)c3)C2=O)cc([N+](=O)[O-])c1O was read as MITF primary 10, FBW7 act 0, TEAD-YAP inh 2, GPR151 ag 6.0*, GPR151 confirm 1 and GPR119 ag 1.
`Cn1c(SCC(=O)Nc2ccc(F)cc2F)nnc1-c1cccn(C)c1=O` gave MITF primary -5, FBW7 act 0, TEAD-YAP inh -7 and GPR151 ag 1.
`O=C(COc1ccc(Cl)cc1Br)N/N=C/c1cc([N+](=O)[O-])ccc1O` gave MITF primary -5, FBW7 act 0, TEAD-YAP inh -4, GPR151 ag 5.1*, GPR151 confirm 1 and GPR119 ag 11.
`CC(=O)Nc1cccc(-c2cnn3c(N4CCCCC4CCO)ccnc23)c1` (centres undefined) gave MITF primary -10, FBW7 act 0, TEAD-YAP inh -3 and GPR151 ag 0.
Cc1cc(Nc2cc(F)ccc2C)n2nc(C)nc2n1 was read as MITF primary 16, FBW7 act 0, TEAD-YAP inh 15, GPR151 ag 7.1*, GPR151 confirm -1 and GPR119 ag -6.
Screening O=C(CSc1nc(-c2ccccc2)cc(=O)[nH]1)N1c2ccccc2CCc2ccccc21 returned MITF primary -5, FBW7 act 0, TEAD-YAP inh 7 and GPR151 ag 0.
COc1ccc(-c2oc3c(CC=C(C)C)c(O[C@@H]4O[C@H](CO)[C@@H](O)[C@H](O)[C@H]4O)cc(O)c3c(=O)c2O[C@@H]2O[C@@H](C)[C@H](O)[C@@H](O)[C@H]2O)cc1 was read as MITF primary -4, FBW7 act 0, TEAD-YAP inh 0, GPR151 ag 6.8*!, GPR151 confirm 0 and GPR119 ag -8.
CCOc1ccc(C(=O)NC(C)(C)C)cc1Cl was read as MITF primary 1, FBW7 act 0, TEAD-YAP inh 10, GPR151 ag 6.9*, GPR151 confirm -1 and GPR119 ag -13.
OC1c2cccc3cccc(c23)-c2nc3ccccc3n21 (centres undefined) was read as MITF primary -10, FBW7 act 0, TEAD-YAP inh -20 and GPR151 ag 0.
Screening CCOC(=O)c1c(N)sc(-c2ccccc2)c1C returned MITF primary 1, FBW7 act 0, TEAD-YAP inh -40, GPR151 ag 6.2*, GPR151 confirm 0 and GPR119 ag -2.
O=C(CSc1nc2ncccc2[nH]1)Nc1ccc(F)c(Cl)c1 was read as MITF primary 7, FBW7 act 0, TEAD-YAP inh 4, GPR151 ag 7.2*, GPR151 confirm 0 and GPR119 ag 0.
Screening CN(CC(=O)N1CCC(Cc2ccccc2)CC1)S(=O)(=O)c1ccc2ccccc2c1 returned MITF primary 5, FBW7 act 0, TEAD-YAP inh -10, GPR151 ag 5.7*, GPR151 confirm 0 and GPR119 ag -3.
For O=C(NCCN1CCOCC1)c1ccc2nc(N3CCN(Cc4ccc5c(c4)OCO5)CC3)sc2c1 the results were MITF primary -8, FBW7 act 0, TEAD-YAP inh 9, GPR151 ag 6.8*, GPR151 confirm 0 and GPR119 ag -4.
CCOC(=O)N1CCN(C(=O)c2ccc(N3CC4CC(C3)c3cccc(=O)n3C4)c(NC(=O)c3cc4ccccc4oc3=O)c2)CC1 (centres undefined) was read as MITF primary -2, FBW7 act 0, TEAD-YAP inh -3 and GPR151 ag -1.
CCOC(=O)COc1ccc2ccccc2c1/C=N/n1c(C)nc2ccccc2c1=O was read as MITF primary 7, FBW7 act 0, TEAD-YAP inh -4, GPR151 ag 5.0*, GPR151 confirm -1 and GPR119 ag -12.
OCCNC(=S)Nc1ccccc1 was read as MITF primary 8, FBW7 act 0, TEAD-YAP inh -8 and GPR151 ag 0.
Screening COc1cc(C)c(CN(CCCN(C)C)CCCN(C)C)cc1C returned MITF primary 46, FBW7 act 0, TEAD-YAP inh 4 and GPR151 ag 0.
Screening COc1ccc(C(=O)Nc2ccncc2)cc1[N+](=O)[O-] returned MITF primary -9, FBW7 act 0, TEAD-YAP inh 7 and GPR151 ag 0.
`Cc1cc(C)c(NC(=O)COc2ccc(Cl)cc2Cl)c(C)c1` gave MITF primary 5, FBW7 act 0, TEAD-YAP inh -7 and GPR151 ag -1.
Screening CCOc1ccc(NC(=O)CN2N=NC3C(=O)N(c4ccc(Cl)cc4)C(=O)C32)cc1 (centres undefined) returned MITF primary 2, FBW7 act 0, TEAD-YAP inh 8, GPR151 ag 5.7*, GPR151 confirm 0 and GPR119 ag 7.
